# Measured values published in PubChem BioAssay (EPA / NIEHS).
# Results filed as inconclusive are left out. Activity calls are given as the source filed them. The calls were made as follows: active = hit-call score of the fitted dose curve at least 0.9, where 1 is the maximum; inconclusive = response in the unintended direction; inactive = score below 0.9.
# Assay: Tanguay_ZF_120hpf_TR_legacy: (Legacy) Oregon State University Tanguay Lab 120 Hour Post-fertilization zebrafish Assay for Touch Response (AID 2283667)
# Protocol: Tanguay_ZF_120hpf_legacy is a whole embryo, multiplexed endpoint assay using zebrafish larvae exposed for 120 hours post fertilization on a 96-well plate.Tanguay_ZF_120hpf_TR_legacy is one of one assay component(s) measured or calculated from the Tanguay_ZF_120hpf_legacy assay. It is designed to make measurements of zebrafish development as detected with brightfield microscopy of developing zebrafish embryos.Data from the assay component Tanguay_ZF_120hpf_TR_legacy was analyzed into 1 assay endpoints. This assay endpoint, Tanguay_ZF_120hpf_TR_legacy, was analyzed in the positive analysis fitting direction relative to DMSO as the negative control and baseline of activity. Using a type of morphology reporter, gain-of-signal activity can be used to understand changes in developmentals as they relate to the whole embryo. To generalize the intended target to other relatable targets, this assay endpoint is annotated to the zebrafish development intended target family, where the subfamily is embryonic functional response.
# Zebrafish husbandry: Tropical 5D wild-type adult zebrafish were housed in at an approximate density of 1000 per 100 gallon tank at the Sinnhuber Aquatic Research Laboratory, Oregon State University, Corvallis, OR. Each tank was kept at standard laboratory conditions of 28C on a 14-h light/10-h dark photoperiod in fish water consisting of reverse osmosis water supplemented with a commercially available salt (Instant Ocean). Spawning funnels were placed into the tanks the night prior, and embryos were collected and staged. […] Ten microliters of each row of dilution plate 2 was added to 2 exposure plates. The final DMSO concentration used was 0.64% (vol/vol). Thirty-two embryos were also exposed to 5uM trimethyltin chloride (positive control). Plates were sealed to prevent evaporation and foil covered to reduce light exposure and kept in a 28C incubator. Embryos were statically exposed until 120 hpf. At 24 hpf, embryos were assessed for photomotor response using a custom photomotor response analysis tool (PRAT) and for developmental toxicity endpoints (MO24: mortality at 24 hpf, DP: developmental progression, SM: spontaneous movement, and NC: notochord distortion). At 120 hpf, locomotor activity was measured using Viewpoint Zebralab and assessed for 18 endpoints. Zebrafish acquisition and analysis program (ZAAP), a custom program designed to inventory, acquire, and manage zebrafish data, was used to collect developmental endpoints as either present or absent (i.e., binary responses were recorded). If mortality occurred for an embryo (at either 24 or 120 hpf), the non-mortality endpoints were not measured.
SMILES,outcome,AC50
Cc1ccc(N=C=O)cc1N=C=O,inactive,–
Nc1ccc([N+](=O)[O-])cc1,inactive,–
CCCCOC(=O)c1ccccc1C(=O)OCc1ccccc1,inactive,–
CCCCCCCCn1sccc1=O,inactive,–
CN(C)[C@@H]1C(=O)C(C(N)=O)=C(O)[C@@]2(O)C(=O)C3=C(O)c4c(O)cccc4[C@@](C)(O)[C@H]3C[C@@H]12,inactive,–
C=CCc1ccc2c(c1)OCO2,inactive,–
CCCCCCCCCCCCCN1CC(C)OC(C)C1 (stereo not given),inactive,–
O=[N+]([O-])c1ccc(Oc2ccc(Cl)cc2Cl)cc1,inactive,–
Cc1ccc(N)c(N)c1,inactive,–
CCCCC(CC)COC(=O)c1ccc(C(=O)OCC(CC)CCCC)c(C(=O)OCC(CC)CCCC)c1 (stereo not given),inactive,–
CC(C)(C)C(O)(CCc1ccc(Cl)cc1)Cn1cncn1 (stereo not given),inactive,–
CN(C)c1ccc(C(=O)c2ccc(N(C)C)cc2)cc1,–,43.3 µM (active)
CCNS(=O)(=O)C(F)(F)C(F)(F)C(F)(F)C(F)(F)C(F)(F)C(F)(F)C(F)(F)C(F)(F)F,–,17 µM (active)
CC(C)(OOC(C)(C)c1ccccc1)c1ccccc1,inactive,–
CCC[CH2][Sn]([Cl])([CH2]CCC)[CH2]CCC,inactive,–
CO[C@@H]1[C@H](OC(=O)NC(=O)CCl)CC[C@]2(CO2)[C@H]1[C@@]1(C)O[C@@H]1CC=C(C)C,inactive,–
C1=Cc2cccc3cccc1c23,inactive,–
CCN(CC)N=O,inactive,–
CN(C)c1ccccc1,inactive,–
COC(=O)Nc1nc2ccccc2[nH]1,inactive,–

SMILES,outcome,AC50
N#CC(Br)Br,inactive,–
c1ccc2c(c1)-c1cccc3cccc-2c13,inactive,–
CCCCCOC(=O)c1ccccc1C(=O)OCCCCC,inactive,–
CC(C)COC(=O)c1ccccc1C(=O)OCC(C)C,inactive,–
Clc1ccc(Cl)c(Cl)c1,inactive,–
Nc1cc(Cl)cc(C(=O)O)c1Cl,inactive,–
Oc1ccc2ccc3cccc4ccc1c2c34,–,44.1 µM (active)
C[N+](C)(C)CC1CO1 (stereo not given),inactive,–
N#CC(Br)(Br)C(N)=O,inactive,–
CCCSC(=O)N(CCC)CCC,inactive,–
O=C(N[C@H](c1ccccc1)[C@@H]1CN2CCC1CC2)c1c(Cl)ccc(C(F)(F)F)c1Cl,–,0.968 µM (active)
COP(=S)(OC)SCN1C(=O)c2ccccc2C1=O,inactive,–
Clc1ccccc1Cl,inactive,–
c1ccc(NNc2ccccc2)cc1,inactive,–
COC(=O)c1ccccc1N,inactive,–
CC(C)(C)OOC(C)(C)CCC(C)(C)OOC(C)(C)C,inactive,–
Nc1ccc(Oc2ccc(N)cc2)cc1,inactive,–
CCOc1cccc(C2(N3CCN(c4ccccc4)CC3)CCC(C)CC2)c1 (stereo not given),inactive,–
CCCCCCCCOC(=O)c1ccc(C(=O)OCCCCCCCC)c(C(=O)OCCCCCCCC)c1,inactive,–
CC(C)N(Cc1ccccc1)C(=O)C(C)(C)C,inactive,–
